Values joined by “and” are separate entries in the source; they are usually repeats but may differ in a detail not shown here. Equal entries are not always repeated. Inconclusive results are not listed. Where a structure was tested more than once in an assay, its records may differ in their call. Active and inactive are the calls of the source. Unless noted, calls come from the whole dose curve; as a rule, active = well fitted curve in the direction sought with a large enough effect; inconclusive = small, poorly fitted or top-dose-only effect, or another doubt; inactive = no such curve, though single readings can be large; an effect the other way counts as inactive or inconclusive.

For experiment [1], the target named is Cytochrome P450 3A4 (Homo sapiens) (UniProt P08684). Kind of experiment: qHTS Assay for Inhibitors and Substrates of Cytochrome P450 3A4 (AID 884). Note: nearly all actives have a fitted effect of over 50% in size. Note: potency is the fitted concentration of half-maximal effect. Summed up:
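Luminescent readout of luciferin produced by CYP3A4 (20 nM) dealkylation of Luciferin-PPXE, 25 uM (its KM). NADPH-driven reaction ran 60 min at RT after 10 min compound preincubation; data scaled to 57 uM ketoconazole as 100% inhibition.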
A general note: qHTS replaces the single test concentration by a dilution series.

Experiment [2] in a line: Cell Viability - LYMP2-001 (AID 921).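 Note: series mostly up to about 92 µM; cells exposed to compound for 24 h at 37 °C; 0% = DMSO only and full inhibition = tetraoctylammonium bromide control wells; nearly all actives have a fitted effect of over 70% in size.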 Summed up:
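A lymphoblastoid cell line of human origin was treated with library compounds across a concentration series for 24 hours, and viable cell number was estimated from ATP-driven luciferase light output. Hill modeling gave AC50.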

Experiment [3] in a line: MultiTox-Fluor Cytotoxicity Assay - LYMP1-001 - Live Cells (AID 947).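 Note: 0% = DMSO only and full inhibition = tetraoctylammonium bromide control.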
The nature of experiment [4]: Cell Viability - LYMP2-010 (AID 981).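 Note: cells exposed to compound for 24 hours at 37 °C; % is set by controls: 0 for no effect and ±100 for the full control effect; nearly all actives have a fitted effect of over 55% in size.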 Summed up:
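This 24 hr viability screen uses LYMP2-010 lymphoblastoid cells, quantifies ATP via luciferase luminescence, and derives AC50 from Hill fits of qHTS concentration-response data.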

The nature of experiment [5]: Cell Viability - LYMP2-012 (AID 982).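 Note: cellular ATP by luciferase luminescence where a drop means cytotoxicity; cells exposed to compound for one day before reading; 0% = DMSO only and full loss = 92 µM tetraoctylammonium bromide; nearly all actives have a fitted effect of over 55% in size.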
A short description of experiment [6]: Cell Viability - LYMP2-016 (AID 984).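 Note: cells exposed to compound for 24 hours at 37 °C; % is set by controls: 0 for no effect and ±100 for the full control effect; nearly all actives have a fitted effect of over 55% in size.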 Summed up:
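Concentration-dependent ATP depletion measured in LYMP2-016 lymphoblastoid cells, 24 h, 37 C; luciferase-based luminescent detection; Hill-equation AC50.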

A short description of experiment [7]: Cell Viability - LYMP2-024 (AID 988).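 Note: plate controls were DMSO only for no effect and 92 µM tetraoctylammonium bromide for full effect; nearly all actives have a fitted effect of over 60% in size.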 Summed up:
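Cells at 2500 per well received compound for 24 hr after a 5 hr settling period. Viability was scored by CellTiter-Glo luminescence, with AC50 from Hill fits.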

Experiment [8] has as its target Estrogen receptor (Homo sapiens) (UniProt P03372). In words: qHTS assay for small molecule antagonists of estrogen receptor alpha signaling (AID 588513; active = well fitted curve in the direction sought with a large enough effect in the signal ratio, with a control signal flat, not every such curve was filed as active; the % refers to the signal ratio; note: % is set by controls: 0 for no effect and ±100 for the full control effect). Summed up: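 Antagonist-mode qHTS in ER-alpha-UAS-bla HEK 293 cells: compound titration, 0.5nM estradiol for 18 h, CCF4 fluorescence, Hill-derived IC50.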
For experiment [9] the target is unchanged. Kind of experiment: qHTS assay for small molecule agonists of estrogen receptor alpha signaling (AID 588514; calls by dose curve;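 note: 0% = vehicle only and 100% = reference agonist; nearly all actives have a fitted effect of over 70% in size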). Summed up:
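Fluorescence from CCF4 cleavage reports ER-alpha-driven beta-lactamase expression in HEK 293 cells treated 18 hrs at 37 C. Data normalized to 17-beta-estradiol (20 nM) and DMSO, fitted to Hill equation.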

The target in experiment [10] is Glucocorticoid receptor (Homo sapiens) (UniProt P04150). Kind of experiment: qHTS assay for small molecule agonists of glucocorticoid receptor signaling (AID 588532; active = well fitted curve in the direction sought with a large enough effect in the signal ratio, with a control signal flat; the % refers to the signal ratio;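 note: 100% = dexamethasone at 0.1 µM and 0% = DMSO only wells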). As to conditions: HeLa MMTV-bla, beta-lactamase ratio, agonist, 18 h; stronger effect = higher value; percent of dexamethasone control, DMSO zero. Summed up:
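MMTV-bla HeLa, beta-lactamase reporter; medium with 1% charcoal/dextran-stripped FBS; cpds up to 92 uM, 18 h, 37 C; CCF4 readout 460/530 nm; Hill fit → EC50, efficacy vs 0.1 uM dexamethasone = 100%.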

For experiment [11] the target is unchanged. In words: qHTS assay for small molecule antagonists of glucocorticoid receptor signaling (AID 588533; active = well fitted inhibition curve with a large enough effect in the signal ratio, with a control signal flat, not every such curve was filed as active; the % refers to the signal ratio;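 note: cells stimulated with 2 nM dexamethasone as agonist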; note: potency is the fitted concentration of half-maximal effect). Summed up: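 Antagonist-mode qHTS: compound titrations added to GRE-bla HeLa cells, then dexamethasone 2 nM final; 18 h, 37 C. CCF4 FRET fluorescence normalized to dexamethasone and DMSO; IC50 from Hill fit.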
Experiment [12] deals with Peroxisome proliferator-activated receptor gamma (Homo sapiens) (UniProt P37231). Kind of experiment: qHTS assay for small molecule agonists of peroxisome proliferator-activated receptor gamma signaling (AID 588536; active = well fitted curve in the direction sought with a large enough effect in the signal ratio, with a control signal flat, not every such curve was filed as active; the % refers to the signal ratio;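 note: 0% = DMSO basal wells and 100% = rosiglitazone at 2 µM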). Summed up:
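Compound treatment: 16 h, 37 C, HEK293 GeneBLAzer cells. Detection: CCF4, 2 h RT. Values: Hill-fit EC50, efficacy as % of 2 uM rosiglitazone.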

The target in experiment [13] is Retinoic acid receptor RXR-alpha (Homo sapiens) (UniProt P19793). Kind of experiment: qHTS assay for small molecule agonists of retinoid X receptor alpha signaling (AID 588544; calls by dose curve; note: potency is the fitted concentration of half-maximal effect;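 for activation: 0% = DMSO basal wells and 100% = reference agonist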).
The target of experiment [14] is Thyroid hormone receptor beta (Homo sapiens) (UniProt P10828). In words: qHTS assay for small molecule antagonists of thyroid hormone receptor beta signaling (AID 588547; active = well fitted inhibition curve with a large enough effect in the signal ratio, with a control signal flat, not every such curve was filed as active; the % refers to the signal ratio;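 note: cells stimulated with 0.4 nM T3 agonist during compound exposure; series mostly up to about 77 µM; % is set by controls: 0 for no effect and ±100 for the full control effect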). To be noted: TR-UAS-bla HEK293, beta-lactamase ratio, antagonist mode, 18 h. Summed up: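 TR-UAS-bla GripTite HEK293 cells in 2% charcoal/dextran FBS medium were preincubated 4 h at 37 C, given compound (0.59 nM to 92 uM) plus 0.4 nM T3 (final) for 18 h, then CCF4 for 2 h at RT; Hill fit gave IC50.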

Experiment [15] can be described thus: qHTS assay for small molecule activators of the p53 signaling pathway (AID 651743; active = well fitted activation curve with a large enough effect in the signal ratio, not every such curve was filed as active; the % refers to the signal ratio; note: series mostly up to about 92 µM; % of control where 0% means no effect). To be noted: HCT-116 p53RE-bla, beta-lactamase FRET ratio, 16 h; activation: stronger effect = higher value. Summed up: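 Here HCT-116 cells with an integrated p53-responsive beta-lactamase gene were incubated with compounds (16 hours, 37 C) after a 5-hour plating period; beta-lactamase activity was detected as fluorescence intensity via B/G FRET substrate.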

For experiment [16], the target named is Tumor necrosis factor (Homo sapiens) (UniProt P01375). Kind of experiment: qHTS assay to identify small molecules that stimulate Tumor Necrosis Factor-alpha (TNF-alpha) secretion (AID 651757; active = well fitted curve in the direction sought with a large enough effect in the signal ratio; the % refers to the signal ratio; note: 0% is about no effect). Summed up: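 Using 3000 THP-1 cells per well, compounds and controls were applied for 17 hrs at 37 C. Detection followed with two labeled anti-TNF-alpha antibodies (cryptate donor, XL665 acceptor) for 3 hr at room temperature, measured by TR-FRET.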

Experiment [17] can be described thus: qHTS assay for environmental chemicals that activate the Aryl hydrocarbon Receptor (AhR) signaling pathway (AID 651777). Note: % of control where 0% means no effect; nearly all actives have a fitted effect of over 15% in size. As to conditions: 1A2-DRE human hepatoma cells, luciferase, 24 h; activation: stronger effect = higher value. Summed up:
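Concentration–response screening used 1,200 1A2-DRE cells per well, 24 hr compound exposure (37 C, 5% CO2), and One-Glo luminescence as the AhR-driven CYP1A2 reporter signal.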

Experiment [18] concerns the target Nuclear receptor ROR-gamma (Homo sapiens) (UniProt P51449). In words: qHTS assay for small molecule antagonists of the retinoid-related orphan receptor gamma (ROR-gamma) signaling pathway (AID 651802). Note: nearly all actives have a fitted effect of over 60% in size. Note: potency is the fitted concentration of half-maximal effect. Summed up: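 Doxycycline-induced reporter activity in engineered CHO cells (TET-inducible ROR, RORE-LUC) was measured by luminescence after 16hr compound exposure at 37C.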

Experiment [19] can be described thus: qHTS assay for small molecule antagonists of the retinoid-related orphan receptor gamma (ROR-gamma) signaling pathway - cell viability counter screen (AID 720652; active = well fitted curve in the direction sought with a large enough effect in the repeat runs; an effect the other way counts as inactive or inconclusive;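 note: series mostly up to about 92 µM; compound exposure lasted 16 hr before ATP read; % is set by controls: 0 for no effect and ±100 for the full control effect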). Summed up:
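ATP-based viability readout in the ROR-gamma reporter CHO cells after 16 hr compound exposure under doxycycline induction.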

For experiment [20], the target named is Nuclear receptor subfamily 1 group I member 2 (Rattus norvegicus) (UniProt Q9R1A7). Kind of experiment: qHTS assay for small molecule activators of the rat pregnane X receptor (rPXR) signaling pathway (AID 651751; call rule not given here; note: 0% is about no effect). As to conditions: rPXR reporter cells, luciferase (One-Glo), 24 h.
Chain of Nuclear receptor subfamily 1 group I member 2 (Rattus norvegicus) (Q9R1A7 whole entry, looked up): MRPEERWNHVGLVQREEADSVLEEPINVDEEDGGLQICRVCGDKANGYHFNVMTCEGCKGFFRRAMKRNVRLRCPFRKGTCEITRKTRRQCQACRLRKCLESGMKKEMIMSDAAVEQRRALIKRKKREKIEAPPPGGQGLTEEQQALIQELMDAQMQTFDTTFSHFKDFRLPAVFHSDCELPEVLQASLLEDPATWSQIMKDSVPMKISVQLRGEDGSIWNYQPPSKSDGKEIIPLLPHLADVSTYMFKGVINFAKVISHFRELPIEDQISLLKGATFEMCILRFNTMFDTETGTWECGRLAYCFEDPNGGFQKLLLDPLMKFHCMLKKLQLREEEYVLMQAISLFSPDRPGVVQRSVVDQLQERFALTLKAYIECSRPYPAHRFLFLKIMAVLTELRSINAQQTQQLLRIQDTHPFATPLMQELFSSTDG

Chain of Cytochrome P450 3A4 (Homo sapiens) (P08684 whole entry, looked up): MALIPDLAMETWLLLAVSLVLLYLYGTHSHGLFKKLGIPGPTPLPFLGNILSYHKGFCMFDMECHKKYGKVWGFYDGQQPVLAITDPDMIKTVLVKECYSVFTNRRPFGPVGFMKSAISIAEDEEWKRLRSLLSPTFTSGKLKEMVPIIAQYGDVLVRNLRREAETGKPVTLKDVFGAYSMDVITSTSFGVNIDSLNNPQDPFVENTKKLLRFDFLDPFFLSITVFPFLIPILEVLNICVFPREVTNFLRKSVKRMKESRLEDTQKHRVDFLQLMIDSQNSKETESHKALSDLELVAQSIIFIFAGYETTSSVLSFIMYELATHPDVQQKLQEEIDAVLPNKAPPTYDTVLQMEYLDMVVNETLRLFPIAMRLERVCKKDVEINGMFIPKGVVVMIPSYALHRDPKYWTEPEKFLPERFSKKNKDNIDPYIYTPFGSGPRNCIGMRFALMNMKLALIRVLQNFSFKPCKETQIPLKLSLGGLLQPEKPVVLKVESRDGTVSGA
Chain of Tumor necrosis factor (Homo sapiens) (P01375 whole entry, looked up): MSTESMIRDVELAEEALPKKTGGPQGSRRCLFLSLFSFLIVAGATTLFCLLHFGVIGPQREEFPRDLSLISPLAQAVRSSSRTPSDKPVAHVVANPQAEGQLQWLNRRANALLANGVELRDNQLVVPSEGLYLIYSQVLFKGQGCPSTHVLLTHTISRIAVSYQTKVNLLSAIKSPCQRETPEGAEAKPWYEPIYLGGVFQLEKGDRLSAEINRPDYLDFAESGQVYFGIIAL
Chain of Retinoic acid receptor RXR-alpha (Homo sapiens) (P19793 whole entry, looked up): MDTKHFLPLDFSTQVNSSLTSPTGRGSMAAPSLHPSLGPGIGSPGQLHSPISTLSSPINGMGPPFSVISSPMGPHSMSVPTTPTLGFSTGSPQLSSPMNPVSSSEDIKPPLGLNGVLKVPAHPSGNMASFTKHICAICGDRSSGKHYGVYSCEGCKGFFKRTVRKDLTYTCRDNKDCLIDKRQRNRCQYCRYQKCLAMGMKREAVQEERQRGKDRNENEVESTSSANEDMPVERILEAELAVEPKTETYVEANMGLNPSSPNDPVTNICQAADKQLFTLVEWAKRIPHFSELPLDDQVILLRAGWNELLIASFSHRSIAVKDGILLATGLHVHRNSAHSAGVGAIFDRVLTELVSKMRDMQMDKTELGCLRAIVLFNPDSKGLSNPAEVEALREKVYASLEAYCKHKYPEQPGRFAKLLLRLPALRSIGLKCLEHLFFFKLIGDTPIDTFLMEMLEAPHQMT
Chain of Glucocorticoid receptor (Homo sapiens) (P04150 whole entry, looked up): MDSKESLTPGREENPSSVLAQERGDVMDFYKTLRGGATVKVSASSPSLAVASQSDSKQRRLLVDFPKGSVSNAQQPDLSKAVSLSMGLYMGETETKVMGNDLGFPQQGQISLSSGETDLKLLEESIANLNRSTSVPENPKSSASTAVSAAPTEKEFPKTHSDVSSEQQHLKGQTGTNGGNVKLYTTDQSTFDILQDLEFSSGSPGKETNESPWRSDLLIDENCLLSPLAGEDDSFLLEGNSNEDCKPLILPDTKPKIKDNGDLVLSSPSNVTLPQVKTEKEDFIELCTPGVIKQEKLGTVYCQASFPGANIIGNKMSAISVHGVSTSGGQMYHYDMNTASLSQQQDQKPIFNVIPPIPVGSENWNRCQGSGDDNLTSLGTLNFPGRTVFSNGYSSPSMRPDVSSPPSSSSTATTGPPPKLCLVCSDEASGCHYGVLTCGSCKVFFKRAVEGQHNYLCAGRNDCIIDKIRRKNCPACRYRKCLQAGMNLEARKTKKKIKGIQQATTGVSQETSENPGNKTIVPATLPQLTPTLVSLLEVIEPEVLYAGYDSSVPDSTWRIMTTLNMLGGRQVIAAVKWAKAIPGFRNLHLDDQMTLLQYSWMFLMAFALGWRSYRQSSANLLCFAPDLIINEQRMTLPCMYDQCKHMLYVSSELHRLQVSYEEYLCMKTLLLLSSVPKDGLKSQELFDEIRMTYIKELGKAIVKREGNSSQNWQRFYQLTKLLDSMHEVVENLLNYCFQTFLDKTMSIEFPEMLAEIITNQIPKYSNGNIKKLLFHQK
Chain of Thyroid hormone receptor beta (Homo sapiens) (P10828 whole entry, looked up): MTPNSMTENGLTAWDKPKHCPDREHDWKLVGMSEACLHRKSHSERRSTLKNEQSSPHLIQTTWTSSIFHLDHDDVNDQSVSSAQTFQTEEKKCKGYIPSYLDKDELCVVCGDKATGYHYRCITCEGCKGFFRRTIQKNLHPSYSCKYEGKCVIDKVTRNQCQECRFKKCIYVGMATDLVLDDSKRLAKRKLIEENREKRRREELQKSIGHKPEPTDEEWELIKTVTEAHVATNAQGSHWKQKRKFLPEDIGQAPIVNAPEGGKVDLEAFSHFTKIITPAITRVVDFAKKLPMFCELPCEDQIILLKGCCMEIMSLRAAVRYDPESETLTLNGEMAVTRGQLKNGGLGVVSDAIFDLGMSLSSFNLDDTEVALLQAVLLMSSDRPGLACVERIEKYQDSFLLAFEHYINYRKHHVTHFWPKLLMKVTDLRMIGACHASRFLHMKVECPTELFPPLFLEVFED
Chain of Estrogen receptor (Homo sapiens) (P03372 whole entry, looked up): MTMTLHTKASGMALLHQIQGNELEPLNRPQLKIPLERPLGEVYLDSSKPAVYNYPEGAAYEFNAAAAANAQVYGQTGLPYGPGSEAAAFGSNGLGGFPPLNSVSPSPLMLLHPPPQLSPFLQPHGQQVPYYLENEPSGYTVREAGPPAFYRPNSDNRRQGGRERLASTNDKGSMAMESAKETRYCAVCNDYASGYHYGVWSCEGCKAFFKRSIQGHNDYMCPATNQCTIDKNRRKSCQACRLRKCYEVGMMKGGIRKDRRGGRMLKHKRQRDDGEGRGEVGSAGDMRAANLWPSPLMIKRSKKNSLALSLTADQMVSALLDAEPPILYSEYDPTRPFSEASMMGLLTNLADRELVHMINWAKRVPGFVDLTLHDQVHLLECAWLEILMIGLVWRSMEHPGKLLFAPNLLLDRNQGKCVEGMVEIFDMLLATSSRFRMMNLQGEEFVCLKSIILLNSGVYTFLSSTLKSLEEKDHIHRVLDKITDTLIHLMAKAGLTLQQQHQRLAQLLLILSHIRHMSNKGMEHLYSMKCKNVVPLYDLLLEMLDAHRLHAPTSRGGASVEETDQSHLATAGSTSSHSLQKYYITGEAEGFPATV
Chain of Nuclear receptor ROR-gamma (Homo sapiens) (P51449 whole entry, looked up): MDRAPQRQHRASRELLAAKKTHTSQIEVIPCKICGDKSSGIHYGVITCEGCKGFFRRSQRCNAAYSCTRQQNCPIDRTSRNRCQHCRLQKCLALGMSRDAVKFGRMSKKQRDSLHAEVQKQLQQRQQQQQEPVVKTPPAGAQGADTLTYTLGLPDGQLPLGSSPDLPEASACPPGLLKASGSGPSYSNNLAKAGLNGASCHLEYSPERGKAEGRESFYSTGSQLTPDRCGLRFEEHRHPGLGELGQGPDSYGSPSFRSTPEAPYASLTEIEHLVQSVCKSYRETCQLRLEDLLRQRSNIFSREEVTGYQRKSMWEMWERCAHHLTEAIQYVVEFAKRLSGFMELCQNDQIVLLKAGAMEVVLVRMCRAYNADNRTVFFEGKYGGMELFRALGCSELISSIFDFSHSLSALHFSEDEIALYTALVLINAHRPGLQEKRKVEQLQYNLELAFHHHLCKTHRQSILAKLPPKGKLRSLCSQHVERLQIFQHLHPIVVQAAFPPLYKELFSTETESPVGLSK
Chain of Peroxisome proliferator-activated receptor gamma (Homo sapiens) (P37231 whole entry, looked up): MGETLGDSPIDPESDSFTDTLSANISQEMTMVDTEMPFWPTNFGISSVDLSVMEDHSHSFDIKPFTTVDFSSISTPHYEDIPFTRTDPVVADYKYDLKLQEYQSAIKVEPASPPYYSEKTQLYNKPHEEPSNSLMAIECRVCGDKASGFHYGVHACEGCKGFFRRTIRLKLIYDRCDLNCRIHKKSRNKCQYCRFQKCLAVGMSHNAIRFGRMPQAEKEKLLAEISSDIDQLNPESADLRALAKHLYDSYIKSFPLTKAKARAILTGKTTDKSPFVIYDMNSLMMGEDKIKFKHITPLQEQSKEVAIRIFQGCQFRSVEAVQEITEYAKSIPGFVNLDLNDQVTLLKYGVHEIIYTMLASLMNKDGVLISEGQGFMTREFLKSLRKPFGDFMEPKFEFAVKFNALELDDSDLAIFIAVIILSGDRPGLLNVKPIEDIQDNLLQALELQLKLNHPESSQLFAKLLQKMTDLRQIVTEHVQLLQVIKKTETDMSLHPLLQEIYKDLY

For the compound `C=CCOC(C)=O`, the Potency result in [1], in [2], in experiment [3], in [4], in experiment [5] and in experiment [6] was “inactive” in each case. In addition, the Potency entry in experiment [7], in experiment [8], in experiment [9], in experiment [11], in [13] and in experiment [18] was “inactive” throughout. Moreover, in [19], the Potency result is “inactive”. Moreover, the activation in [10] was 10.3% (inactive); in experiment [15], -2.44% (inactive); in experiment [17], -0.904% (inactive). Moreover, the call in experiment [12] and in experiment [16] was inactive. In addition, the activity change % (negative = inhibition) in experiment [14] was 14.6% (inactive). The max response in experiment [20] was -1.67% (inactive).

With `Cc1ccccc1N`, the Potency result in experiment [1] was “inactive and 25.1 µM (active)”. Further, the Potency result in [2], in [3], in [4], in experiment [5], in experiment [6] and in experiment [7] was “inactive” each time. Besides, the Potency entry in experiment [13], in experiment [18] and in [19] was “inactive” in each case. Also, in experiment [14], the activity change % (negative = inhibition) was 0.476% (inactive) and 3.77% (inactive). For the same compound, the activation in experiment [15] was -1.62% (inactive) and -3.19% (inactive); in experiment [17], 4.33% (inactive) and 3.03% (inactive). Moreover, the compound was called inactive in [16]. Further, the max response in [20] is -2.81% (inactive) and 0.311% (inactive).

As for `C[C@]12CC[C@H]3[C@@H](CCC4=CC(=O)CC[C@@]43C)[C@@H]1CC[C@@H]2O`, the Potency entry in experiment [1], in experiment [2], in experiment [3], in experiment [4], in experiment [5] and in [6] was “inactive” in each case. Also, the Potency entry in experiment [7] and in [19] was “inactive” throughout. The activation in [10] is -9.17% (inactive); in experiment [15], -0.245% (inactive); in [17] it was -1.35% (inactive). Moreover, the Potency in experiment [11] is 7.08 µM (active); in [13], 12.6 µM (active); in experiment [18], 26.6 µM (active). In experiment [14], the activity change % (negative = inhibition) is 14.5% (inactive). In addition, the result in experiment [16] was inactive. Moreover, the max response in experiment [20] is 3.05% (inactive).

`O=[N+]([O-])c1ccc(Cl)c(Cl)c1`: the Potency result in [1], in experiment [2], in experiment [3], in experiment [4], in experiment [6] and in [7] was “inactive” each time. In addition, the Potency result in experiment [8], in [9], in [11], in experiment [13], in [18] and in [19] was “inactive” throughout. Besides, the activation was 0.986% (inactive) in [10] and 0.165% (inactive) in experiment [17]. Also, the outcome in experiment [12] and in experiment [16] was inactive. Also, the activity change % (negative = inhibition) in experiment [14] is -4.24% (inactive). In experiment [20], the max response was 0.633% (inactive).

With `C=CC(N)=O`, the Potency result in experiment [2], in [3], in experiment [4], in [5], in experiment [6] and in experiment [7] was “inactive” in each case. Moreover, the Potency result in experiment [8], in [11], in experiment [13], in [18] and in experiment [19] was “inactive” throughout. For the same compound, the activation is -1.03% (inactive) and 0.342% (inactive) in [10]; -1.86% (inactive) and -1.05% (inactive) and 3.38% (inactive) in experiment [15]; 0.655% (inactive) and -0.766% (inactive) and 0.336% (inactive) in [17]. Further, in experiment [16], the compound was called inactive. The max response in experiment [20] is 2.43% (inactive) and 2.67% (inactive) and -1.89% (inactive).
